nsP2pro inh = CHIKV nsP2 protease inhibition, primary qHTS | Q8JUX6 | FRET peptide cleavage, nsP2pro, fluorescence 1 h | Potency, µM (top dose mostly 24.9 µM), usual class: inhibitors | 1.1% of 31,000 active | AID 1964107; further: nearly all actives have a fitted effect of over 60% in size
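Enzyme 150 nM, substrate 2.5 uM (both final); Tris-HCl 10 mM pH 8.0 + 0.01% Tween 20; cpd up to 25 uM, 7 pts; 15 min preinc., 1 h RT; fluorescence ex 525/em 598.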
CHIKV nsP2 cell = cell-based CHIKV nsP2 protease inhibition, secondary. Potency, µM (doses to about 51.1 µM), actives largely listed as inhibitors. AID 1964100. shares compounds with nsP2pro inh. 10% of 450 active. cell-based CHIKV nsP2 protease reporter assay; further: nearly all actives have a fitted effect of over 70% in size
CHIKV NSP2 FL = selectivity test for CHIKV nsP2 protease inhibitors: full-length NSP2 | 39% of 410 active | Full-length CHIKV NSP2 protease enzymatic counterscreen | shares compounds with nsP2pro inh | Potency, µM (doses to about 50.7 µM), usual class: inhibitors; further: nearly all actives have a fitted effect of over 65% in size
Furin counter = inhibits human furin in a CHIKV nsP2 protease selectivity counterscreen; shares compounds with nsP2pro inh; Recombinant human furin enzymatic counterscreen, fluorogenic substrate; Potency, µM (highest dose often 50.6 µM), usual class: inhibitors; 6% of 410 active
nsP2 NS23 pep = nsP2pro inhibition on native NS2/3 peptide substrate | shares compounds with nsP2pro inh | Purified CHIKV nsP2 protease, endogenous NS2/3 peptide cleavage | Potency, µM (top dose mostly 51 µM), hits mostly inhibitors | 34% of 410 active | AID 1964103; further: nearly all actives have a fitted effect of over 55% in size
Papain counter = selectivity counter-screen for CHIKV nsP2 protease inhibitors: papain. shares compounds with nsP2pro inh. purified papain protease activity, enzymatic inhibition. Potency, µM (highest dose often 51 µM), hits mostly inhibitors. 5% of 410 active. AID 1964104
nsP2pro confirm = CHIKV nsP2 protease inhibition, confirmatory qHTS. shares compounds with nsP2pro inh. CHIKV nsP2 protease enzymatic activity, qHTS. Potency, µM (top dose mostly 25.5 µM), actives largely listed as inhibitors. 43% of 410 active; further: nearly all actives have a fitted effect of over 75% in size
HCV NS3 counter = HCV NS3/4A protease inhibition, counterscreen; shares compounds with nsP2pro inh; Potency, µM (highest dose often 50.9 µM), actives largely listed as inhibitors; 20% of 410 active; HCV NS3/4A protease biochemical counterscreen; further: nearly all actives have a fitted effect of over 55% in size
Hits are given with their value; i = inactive; ? = inconclusive. The full list was thinned out, with hits kept by preference. The call rests on the fitted dose curve.

SMILES	nsP2pro inh	others
COc1cc(O)c(C(CC(=O)N2CCCC(C(=O)c3ccccc3)C2)c2ccc3c(c2)OCO3)c(OC)c1 (stereo not drawn)	i
C=CCCC(=O)N1CCOc2c(O)cc(-c3nc4ccccc4s3)cc2C1	i
CCC(C)C(=O)Oc1cc(C)ccc1C1(COC(=O)C(C)C)CO1 (stereo not drawn)	i
Cc1noc(C)c1-c1cc2c(cc(C)n2CCN(C)C)c(Nc2ccncn2)n1	i
O=C1C=CC2OC(c3ccccc3)C(O)C2O1 (stereo not drawn)	?	CHIKV nsP2 cell=?;CHIKV NSP2 FL=?;Furin counter=i;nsP2 NS23 pep=?;Papain counter=i;nsP2pro confirm=?;HCV NS3 counter=?
O=C(Nc1ccc(N(Cc2ccsc2)C(=O)Cn2nnc3ccccc32)cc1)C1CC1	i
CC(C)(C)c1ccnc(N[C@H]2CO[C@H]3[C@@H]2OC[C@@H]3NC(=O)c2ccco2)n1	i
O=C(NCCc1ccc(OCC(F)(F)F)c(OCC(F)(F)F)c1)c1cc2sccc2n1Cc1ccccc1	i
O=C(O)c1ccc(Cc2c(-c3cccc(-c4ccccc4)c3)[nH]n(-c3nc(C(=O)O)cs3)c2=O)cc1	i
CCOC(=O)N1CCN(C(=O)Cn2sc3nc(C)cc(C)c3c2=O)CC1	3.94µM	CHIKV nsP2 cell=i;CHIKV NSP2 FL=?;Furin counter=i;nsP2 NS23 pep=20.6µM;Papain counter=i;nsP2pro confirm=4µM;HCV NS3 counter=i
Nc1c(-c2ccncc2)cc[nH]c1=O	i
COc1cc(NS(=O)(=O)c2cccc([N+](=O)[O-])c2)c2ncccc2c1	i
CCOC(=O)c1nnc(N[S+](=O)([O-])c2ccc(NC(=O)Cc3ccc(Cl)c(Cl)c3)cc2)s1	i
